Source: PubChem BioAssay (National Center for Advancing Translational Sciences (NCATS))
A selection: hits, their analogues and other compounds. The true share with any hit is near 15%.
ALOX12 inh: inhibitors of human 12S-lipoxygenase ALOX12; hit rate 1.1% among 580,000; P18054; Potency, µM (highest dose often 108 µM), for the others: at the highest dose activity change, negative = inhibition, most hits filed as inhibitors; AID 1671190; purified 12hLO, xylenol orange hydroperoxide absorbance
Target sequence (P18054 whole entry, looked up): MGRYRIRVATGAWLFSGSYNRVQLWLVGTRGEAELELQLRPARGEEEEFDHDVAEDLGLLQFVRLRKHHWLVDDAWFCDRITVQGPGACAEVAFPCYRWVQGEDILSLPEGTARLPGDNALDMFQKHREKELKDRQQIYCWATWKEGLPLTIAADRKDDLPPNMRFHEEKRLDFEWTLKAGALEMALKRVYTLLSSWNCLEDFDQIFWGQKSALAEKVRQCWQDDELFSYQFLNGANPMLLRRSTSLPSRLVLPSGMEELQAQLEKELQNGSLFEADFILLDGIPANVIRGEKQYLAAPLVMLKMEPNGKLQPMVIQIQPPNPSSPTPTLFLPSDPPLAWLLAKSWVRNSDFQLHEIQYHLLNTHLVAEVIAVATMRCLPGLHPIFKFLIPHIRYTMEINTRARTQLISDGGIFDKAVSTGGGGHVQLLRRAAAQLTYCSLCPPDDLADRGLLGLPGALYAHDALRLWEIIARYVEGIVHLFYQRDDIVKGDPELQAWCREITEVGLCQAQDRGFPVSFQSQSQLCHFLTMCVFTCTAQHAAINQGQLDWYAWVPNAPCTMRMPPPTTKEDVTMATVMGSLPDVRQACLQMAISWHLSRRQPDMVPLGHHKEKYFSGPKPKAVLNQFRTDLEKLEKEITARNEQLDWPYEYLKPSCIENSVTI
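Purified human 12hLO (150 nM final) in 25 mM Hepes, 0.01% Triton X-100, pH 7.0 was preincubated 15 min at room temperature with compound. Then 40 uM arachidonic acid was added, 30 min. Hydroperoxide was read by Fe-XO absorbance ratio 573/405 nm.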
VP16 counter: counter-screen for ROR gamma inhibitors: Gal4-VP16 reporter; Drosophila S2 Gal4-VP16 UAS-luciferase, luminescence, 20 h; Potency, µM (series often up to 53.6 µM), without a hit: at the highest dose activity, negative = inhibition, usual class: inhibitors; hit rate 3.5% among 310,000; AID 2546;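 note: Gal4-VP16 expression switched on by copper sulfate through the metallothionein promoter; nearly all actives have a fitted effect of over 50% in size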
RORg inh: ROR gamma (mouse) transcription inhibition. P51450. Drosophila S2 Gal4-RORgamma UAS-luciferase reporter, 20 h. Potency, µM (highest dose often 53.6 µM), for inactives: top-dose activity change, negative = inhibition, most hits filed as inhibitors. hit rate 5.4% among 310,000. AID 2551; note: nearly all actives have a fitted effect of over 60% in size
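In this cell-based reporter format, copper sulfate (700 uM final) drives Gal4–ROR gamma fusion expression from a metallothionein promoter in Drosophila Schneider cells; compounds preincubated 1 hr, reporter read after 20 hr at ambient temperature.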
ELG1 DNA repair: inhibitors of ELG1-dependent DNA repair in HEK293T cells. Potency, µM (top dose mostly 46.1 µM), for inactives: top-dose activity change, negative = inhibition, hits mostly inhibitors. hit rate 2.3% among 330,000. AID 504467. HEK293T ELG1-luciferase reporter, luminescence, 16 h; DNA damage induced by 5-fluorouridine; note: nearly all actives have a fitted effect of over 55% in size
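Quantitative HTS, concentration-response format. 2,000 cells/well co-treated with 5-fluorouridine and compound, 16 hr in 5% CO2 at 37 °C; ONE-Glo luminescence read after 30 min.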
DT40 TDP1 CPT: DT40-hTDP1 cell growth loss with CPT; AID 686979; hit rate 12% among 420,000; Potency, µM (highest dose often 46.2 µM), inactives show top-dose activity change, negative = growth inhibition, actives largely listed as inhibitors; chicken DT40 Tdp1-/-;hTDP1 cells + 20 nM CPT, ATP luminescence, 48 h; note: nearly all actives have a fitted effect of over 55% in size
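Cell growth measured by CellTiter-Glo luminescence after a minimum 48 h, 37 C compound exposure with 20 nM CPT in Tdp1-knockout DT40 cells stably expressing hTDP1, seeded 400/well; qHTS titration format.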
TDP1 cell noCPT: qHTS for Inhibitors of human tyrosyl-DNA phosphodiesterase 1 (TDP1): qHTS in cells in absence of CPT; DT40 Tdp1-/- hTDP1 cells, no CPT, ATP luminescence, 48 h; Potency, µM (highest dose often 46.2 µM), for the others: at the top dose activity change, negative = growth inhibition, actives largely listed as inhibitors; hit rate 15% among 420,000; AID 686978, 2013; note: nearly all actives have a fitted effect of over 55% in size
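Cells were dispensed at 400 per well, compounds added by pin tool, plates incubated ≥48 hr at 37 °C, then CellTiter-Glo added for 30 min at room temperature before luminescence reading. Line: DT40 Tdp1-/- complemented with hTDP1; camptothecin omitted.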
Numbers without * were called inactive; [ ] = remark or other dose. Calls come from the whole dose curve; as a rule, active = well fitted curve in the direction sought with a large enough effect; inconclusive = small, poorly fitted or top-dose-only effect, or another doubt; inactive = no such curve, though single readings can be large; an effect the other way counts as inactive or inconclusive. % is set by controls: 0 for no effect and ±100 for the full control effect; potency is the fitted concentration of half-maximal effect.

CN1/C(=C/C=N/NC(=O)c2ccc([N+](=O)[O-])cc2)C(C)(C)c2ccccc21 was read as ALOX12 inh -14.5%, VP16 counter 2.24µM*, RORg inh 1.78µM*, ELG1 DNA repair inconclusive, DT40 TDP1 CPT inconclusive and TDP1 cell noCPT 11.0%.
`O=c1c2ccccc2nc(SCc2ccc(F)cc2Cl)n1CCCN1CCOCC1` gave ALOX12 inh -15.0%, VP16 counter -1.4%, RORg inh 1.3%, ELG1 DNA repair 1.3%, DT40 TDP1 CPT inconclusive and TDP1 cell noCPT 16.4µM*.
For O=[N+]([O-])c1ccc(Sc2ccc(Cl)c(Cl)c2)nc1 the results were ALOX12 inh -2.6%, VP16 counter 0.5%, RORg inh -43.3%, ELG1 DNA repair 15.1%, DT40 TDP1 CPT inconclusive and TDP1 cell noCPT -29.4%.
For Cc1cccc(C(=O)Oc2ccccc2/C=N/Nc2ccc([N+](=O)[O-])cc2)c1 the results were ALOX12 inh inconclusive, VP16 counter -1.6%, RORg inh inconclusive, ELG1 DNA repair inconclusive, DT40 TDP1 CPT 29.1µM* and TDP1 cell noCPT 16.4µM*.
`Cc1nn2c(c1-c1ccccc1C(C)C)N(Cc1ccc3c(c1)CCO3)CCC2` gave ALOX12 inh 4.4%[176 µM].
Screening Cc1ccc(-c2csc(NC(=S)NC(=O)c3cccs3)n2)cc1 returned ALOX12 inh -1.6%, VP16 counter -0.2%, RORg inh 2µM*, ELG1 DNA repair -4.6%, DT40 TDP1 CPT inconclusive and TDP1 cell noCPT -27.6%.
For Cc1ccc(/C=C/c2nc3ccccc3n2S(=O)(=O)c2ccc(Br)cc2)cc1 the results were ALOX12 inh -29.5%, DT40 TDP1 CPT inconclusive and TDP1 cell noCPT 20.6µM*.
For CCOc1cc(NC(=O)c2ccccn2)c(OCC)cc1NC(=O)c1ccc(C)cc1 the results were ALOX12 inh 6.4%, VP16 counter 0.2%, RORg inh 1.7%, ELG1 DNA repair -4.6%, DT40 TDP1 CPT 5.17µM* and TDP1 cell noCPT 3.26µM*.
COc1ccc(CN(C)C(=O)c2cc(S(=O)(=O)N3CCCCCC3)ccc2OC)cc1OC was read as ALOX12 inh 147.4%, VP16 counter -6.7%, RORg inh inconclusive, ELG1 DNA repair inconclusive, DT40 TDP1 CPT -16.9% and TDP1 cell noCPT inconclusive.
For O=C(Nc1ccc(Br)cc1)c1ccccc1Br the results were ALOX12 inh inconclusive, ELG1 DNA repair inconclusive, DT40 TDP1 CPT -9.9% and TDP1 cell noCPT 19.5%.
Screening N#Cc1cc2ccncc2c2ccccc12 returned ALOX12 inh -7.1%, DT40 TDP1 CPT inconclusive and TDP1 cell noCPT 8.2µM*.
Screening Cc1ccc(CCNC(=O)CCCn2c(=O)c3cccn3c3ccc(F)cc32)cc1 returned ALOX12 inh -26.6%, DT40 TDP1 CPT inconclusive and TDP1 cell noCPT 16.4µM*.
COCC(C)NC(=O)c1cc2ccccc2oc1=O (configuration not stated) was read as ALOX12 inh 34.1%.
For COc1ccc2c(c1)OC/C(=C/c1ccc(O)c(O)c1)C2=O the results were VP16 counter inconclusive, RORg inh 24.6%, DT40 TDP1 CPT 3.26µM* and TDP1 cell noCPT 2.59µM*.
`COCCCNC(=O)c1ccc2c(=O)n(C3CCCC3)c(=S)[nH]c2c1` gave ALOX12 inh -13.5%, VP16 counter inconclusive, RORg inh 14.1µM*, ELG1 DNA repair inconclusive, DT40 TDP1 CPT -20.8% and TDP1 cell noCPT -14.5%.
CCCC(=O)N(Cc1cc2cc(OC)ccc2[nH]c1=O)c1ccccc1OC was read as ALOX12 inh 3.1%, DT40 TDP1 CPT 14.6µM* and TDP1 cell noCPT inconclusive.
`COC(=O)c1nn(-c2ccccc2)c(Cl)c1/C=N/O` gave ALOX12 inh 0.0%, VP16 counter -1.4%[10 µM], RORg inh -5.8%, ELG1 DNA repair -16.2%, DT40 TDP1 CPT 1.2% and TDP1 cell noCPT -5.9%.
For CC1CCN(C(=S)c2cn(Cc3ccc(F)cc3)c3ccccc23)CC1 the results were ALOX12 inh inconclusive, VP16 counter 11.2µM*, RORg inh 5.01µM*, ELG1 DNA repair 12.6%, DT40 TDP1 CPT inconclusive and TDP1 cell noCPT 23.1µM*.
Fc1cccc2sc(Nc3nc4cc5c(cc4s3)OCCO5)nc12 was read as ALOX12 inh -2.5%, VP16 counter 11.2µM*, RORg inh 5.62µM*, ELG1 DNA repair inconclusive, DT40 TDP1 CPT inconclusive and TDP1 cell noCPT inconclusive.
`COc1ccc(/C=C/C(=O)Nc2cccc(F)c2)cc1` gave ALOX12 inh 4.0%, DT40 TDP1 CPT inconclusive and TDP1 cell noCPT inconclusive.
For COc1ccc(C(C)NC(=O)c2noc(-c3ccc[nH]c3=O)n2)cc1OC (configuration not stated) the results were ALOX12 inh -9.7%.
`CCn1c(=O)n(CC(=O)N(C)CC(=O)Nc2ccccc2Br)c2ccccc21` gave ALOX12 inh -8.7%.
`CC(=O)Nc1cc(-c2ccc(CO)cc2)cn2c(-c3ccc(F)c(Cl)c3)cnc12` gave ALOX12 inh 35.5µM*, DT40 TDP1 CPT inconclusive and TDP1 cell noCPT inconclusive.
Screening CCC1(C)Cc2c(sc3nc(SC)[nH]c(=S)c23)CO1 (configuration not stated) returned VP16 counter 6.31µM*, RORg inh inconclusive, ELG1 DNA repair -5.4%, DT40 TDP1 CPT -3.5% and TDP1 cell noCPT inconclusive.
For CCC1CCc2nc3sc(C(=O)Nc4cccc(F)c4)c(N)c3cc2C1 (configuration not stated) the results were ALOX12 inh -13.4%, DT40 TDP1 CPT 3.26µM* and TDP1 cell noCPT 2.06µM*.
For CC(C)N(CC#CCC1(O)c2ccccc2-c2ccccc21)CCO the results were ALOX12 inh 7.94µM*, VP16 counter 3.8%, RORg inh 11.2%, ELG1 DNA repair 7.6%, DT40 TDP1 CPT -14.4% and TDP1 cell noCPT -12.2%.
Screening NC(=O)CC(NC(=O)Cc1ccc(Br)cc1)c1ccc(N2CCN(c3ccccc3)CC2)c([N+](=O)[O-])c1 (configuration not stated) returned ALOX12 inh -2.6%, VP16 counter -14.5%, RORg inh -13.0%, ELG1 DNA repair -6.8%, DT40 TDP1 CPT 16.4µM* and TDP1 cell noCPT inconclusive.
`CCc1ccc(Nc2n[n+](-c3ccccc3)c(-c3cccc(C)c3)s2)cc1` gave ALOX12 inh inconclusive, ELG1 DNA repair 14.7%, DT40 TDP1 CPT 7.31µM* and TDP1 cell noCPT 5.8µM*.
Screening COCCOCC(=O)N1CCC2(CC1)CC(N1CCCCC1)CCO2 (configuration not stated) returned ALOX12 inh 35.7%.
